Screening data from PubChem.
CRE Fsk mod: Cell signaling CRE-BLA (Fsk stim); CHO CRE-bla reporter (cAMP response element driving beta-lactamase), forskolin EC10, beta-lactamase ratio; Potency, µM (titrated, usually from 38.2 µM), actives largely listed as activators; hit rate 2.5% among 71,000; AID 662, 2007; active = well fitted activation curve with a large enough effect in the signal ratio, with a control signal flat, not every such curve was filed as active; inconclusive = small, poorly fitted or top-dose-only effect, or effect the other way, or a change in a side signal; the % refers to the signal ratio
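Forskolin analogue NKH 477 at EC10 stimulated CRE-driven beta-lactamase in CHO cells alongside compound dilution series. Beta-lactamase was measured with CCF4, excitation 405 nm, emission ratio 460/530 nm.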
AID923: qHTS Assay for Allosteric/Competitive Inhibitors of Caspase-1: Spectroscopic Profiling in AFC Spectral Region; AID 923, 2007; Potency, µM (series often up to 57.5 µM), hits mostly activators; compound fluorescence, AFC spectral region (405/520 nm); hit rate 1.1% among 75,000
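Compound autofluorescence profiled at 405 nm ex/520 nm em during kinetic caspase 1 run (50 nM enzyme, 5 uM Ac-WEHD-AFC, HEPES pH 7.5, 10 mM DTT). Titration up to 57 uM; baseline from regression intercept, normalized to AFC standard curve.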
A350 fluor: qHTS Assay for Spectroscopic Profiling in A350 Spectral Region; Compound autofluorescence, 340/450 nm, Alexa 350 dye-equivalents; stronger effect = higher value; max dye-equivalent concentration, M; hit rate 11% among 59,000; in the data active = max dye-equivalent concentration above about 10 nM; inconclusive = mostly about 1.1 nM to 9.6 nM
4-MU autofl: qHTS Assay for Spectroscopic Profiling in 4-MU Spectral Region; compound autofluorescence, 340/450 nm, 4-MU equivalents; stronger effect = higher value; max dye-equivalent concentration, M; hit rate 11% among 59,000; in the data active = max dye-equivalent concentration above about 10 nM; inconclusive = mostly about 1.1 nM to 9.6 nM
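Intrinsic fluorescence at 340/450 nm (ex/em) was read after 15 min at room temperature in pH 8.0, 100 mM Tris. Each compound concentration expressed as 4-MU-equivalent concentration from a six-point 4-MU standard series on each plate.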
HADH2 inhib: qHTS Assay for Inhibitors of HADH2 (Hydroxyacyl-Coenzyme A Dehydrogenase, Type II) | Potency, µM (series often up to 57.1 µM), hits mostly inhibitors | recombinant HADH2, NADH fluorescence, beta-hydroxybutyryl-CoA | hit rate 3.4% among 73,000; also: nearly all actives have a fitted effect of over 60% in size
Target sequence (Q99714 whole entry, looked up, one chain of several): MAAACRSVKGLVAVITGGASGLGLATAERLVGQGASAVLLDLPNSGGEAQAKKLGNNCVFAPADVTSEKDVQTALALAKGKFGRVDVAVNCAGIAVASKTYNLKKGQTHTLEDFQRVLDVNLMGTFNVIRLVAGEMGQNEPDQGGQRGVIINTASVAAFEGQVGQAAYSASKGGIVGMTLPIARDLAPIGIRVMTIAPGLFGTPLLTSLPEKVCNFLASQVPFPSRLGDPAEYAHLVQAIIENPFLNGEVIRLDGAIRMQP
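His-tagged recombinant enzyme from E. coli, 20 nM, preincubated 15 min RT with compound; reaction started with 1 mM NAD+ and 90 uM beta-hydroxybutyryl-CoA in 100 mM Tris-HCl pH 9.0. NADH fluorescence (ex 360/em 450) read over 4 min; last-minus-first difference.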
HSD17B inh: qHTS Assay for Inhibitors of HSD17B4, hydroxysteroid (17-beta) dehydrogenase 4. recombinant HSD17B10, NADH fluorescence kinetic. Potency, µM (highest dose often 57.1 µM), actives largely listed as inhibitors. AID 893, 2007. hit rate 7.6% among 75,000;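 also: the protocol describes HADH2 (HSD17B10) and not the HSD17B4 of the title; nearly all actives have a fitted effect of over 70% in size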
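Enzyme plus compound, 15 min room temperature; substrate mix added (NAD+ 1 mM, beta-hydroxybutyryl-CoA 90 uM final); plates read kinetically for NADH fluorescence. HADH2 was His-tagged, E. coli-derived, 20 nM.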
Large screens that a line does not name were inactive. Sampled rows, rich in hits. Any-hit rate of the full collection: about 14%. Unless noted, calls follow the shape of the dose curve; as a rule, active = well fitted curve in the direction sought with a large enough effect; inconclusive = small, poorly fitted or top-dose-only effect, or another doubt; inactive = no such curve, though single readings can be large; an effect the other way counts as inactive or inconclusive.

CN1C(=O)N(C)C(=O)C2(Sc3ccccc3C2=O)C1=O	A350 fluor 3.5e-08M, 4-MU autofl 2.2e-08M
CCC(C)(C)c1ccc(O)cc1	CRE Fsk mod inconclusive (no result: A350 fluor, 4-MU autofl)
Cc1nnc2ccc(-c3cccc(C(F)(F)F)c3)nn12	CRE Fsk mod inconclusive, HSD17B inh 20µM (no result: A350 fluor, 4-MU autofl)
O=C(CN1C2CCC1CC(O)(c1cccnc1)C2)Nc1ccc2c(c1)OCO2 (stereo not drawn)	none
CC(C)[C@@]1(NC(=O)[C@@H]2C[C@H]3c4cccc5[nH]cc(c45)C[C@@H]3N(C)C2)O[C@@]2(O)[C@H]3CCCN3C(=O)[C@@H](Cc3ccccc3)N2C1=O	none (no result: AID923, HSD17B inh)
CC(=NCCN1CCOCC1)c1c(O)n(-c2ccccc2C)c(=O)[nH]c1=O	none
O=C(CCCC1=NS(=O)(=O)c2ccccc2N1)N1CCC2(CC1)OCCO2	A350 fluor inconclusive
CNCCc1c[nH]c2ccccc12	A350 fluor 5.6e-08M, 4-MU autofl 4.5e-08M (no result: CRE Fsk mod, AID923, HADH2 inhib, HSD17B inh)
CC(=NCCCN1CCOCC1)c1c(O)n(Cc2ccccc2)c(=O)[nH]c1=O	CRE Fsk mod inconclusive, A350 fluor 1.8e-08M, 4-MU autofl 1.4e-08M
O=C(Cc1ccccc1)OC(COCc1ccccc1)CN1CCOCC1 (stereo not drawn)	A350 fluor 1.1e-07M, 4-MU autofl 8.8e-08M
O=C(NC1(C(F)(F)F)Oc2ccc(Cl)cc2O1)N1CCC2(CC1)OCCO2 (stereo not drawn)	CRE Fsk mod inconclusive, HADH2 inhib 7.9µM, HSD17B inh inconclusive
Nc1ccc([As](=O)(O)O)cc1	none (no result: CRE Fsk mod, A350 fluor, 4-MU autofl)
c1ccc2nc(N3CCNCC3)ccc2c1	A350 fluor 2.1e-08M, 4-MU autofl 2.3e-08M, HSD17B inh inconclusive
COc1cc2c(cc1OC)-c1c(OC)c(OC)c(C=O)c3c1[C@H](C2)N(C)CC3	HSD17B inh inconclusive (no result: CRE Fsk mod, A350 fluor, 4-MU autofl, HADH2 inhib)
O=C(COc1ccc2ccccc2c1)N1CCN(C2CCN(Cc3ccccc3)CC2)CC1	A350 fluor 1.4e-08M, 4-MU autofl inconclusive (no result: CRE Fsk mod, AID923, HADH2 inhib, HSD17B inh)
Cn1c(=O)cc(SCC(=O)N2CCC3(CC2)OCCO3)c2ccccc21	HSD17B inh inconclusive
Cc1noc(C)c1C(=O)N1CCC2(CC1)OCCO2	none
COP(=O)(OC)O/C(=C\Cl)c1cc(Cl)c(Cl)cc1Cl	none (no result: A350 fluor, 4-MU autofl)
CC(C)NS(=O)(=O)c1ccc(OCC(=O)N2CCN(C)CC2)cc1	none (no result: A350 fluor, 4-MU autofl)
c1cc2ccc3cccc4ccc(c1)c2c34	HADH2 inhib 32µM, HSD17B inh 32µM (no result: A350 fluor, 4-MU autofl)
CN1CCc2nc(CO)c(CO)cc2C1	none (no result: CRE Fsk mod, A350 fluor, 4-MU autofl)
C[N+](C)(C)CC(=O)[O-]	none (no result: CRE Fsk mod, A350 fluor, 4-MU autofl, HADH2 inhib)
CC(C)OC(=O)c1c(N)n(Cc2ccco2)c2nc3ccccc3nc12	A350 fluor 3.3e-06M, 4-MU autofl 3e-06M (no result: CRE Fsk mod, AID923, HADH2 inhib, HSD17B inh)
O=C(Cn1ncc2c3ccccc3n(Cc3ccccc3F)c2c1=O)N1CCC2(CC1)OCCO2	CRE Fsk mod inconclusive
COc1cc2c(cc1OC)-c1c(OC)c(OC)c(CO)c3c1C(C2)N(C)CC3 (stereo not drawn)	HSD17B inh 32µM (no result: CRE Fsk mod, A350 fluor, 4-MU autofl, HADH2 inhib)
N[C@@H](CSC1c2ccccc2-c2ccccc21)C(=O)O	none
CCCCn1c(O)c(C(CC)=NCCc2ccccc2)c(=O)[nH]c1=O	CRE Fsk mod 10µM
CC1(C)C2CC=C(CN3CCC(O)CC3)C1C2 (stereo not drawn)	A350 fluor inconclusive, 4-MU autofl inconclusive
CC[C@]1(O)CC(O[C@@H]2CC(N(C)C)C(O)C(C)O2)c2c(cc3c(c2O)C(=O)c2c(O)cccc2C3=O)C1C(=O)OC (stereo partly drawn)	none (no result: CRE Fsk mod, A350 fluor, 4-MU autofl, HADH2 inhib)
CCOP(=O)(C#CC(C)(C)C)C1(O)CCCCC1 (stereo not drawn)	A350 fluor 2.2e-08M, 4-MU autofl 1.8e-08M
C[C@@H](CO)NC(=O)[C@@H]1C=C2c3cccc4[nH]cc(c34)C[C@H]2N(C)C1	AID923 inconclusive, HSD17B inh 32µM (no result: CRE Fsk mod, A350 fluor, 4-MU autofl, HADH2 inhib)
O=C(Cn1ncc2c3ccccc3n(Cc3ccc(F)cc3)c2c1=O)N1CCC2(CC1)OCCO2	CRE Fsk mod inconclusive, HADH2 inhib inconclusive, HSD17B inh 25µM
C1C[C@@H]2CN(CCCN3CCOCC3)[C@@H](C1)O2	none
CCCn1c(=O)c2[nH]c(C3CCCC3)nc2n(CCCOC(=O)c2ccc(S(=O)(=O)F)cc2)c1=O	HADH2 inhib 20µM
COCCOC(=O)c1c(N)n(Cc2ccco2)c2nc3ccccc3nc12	A350 fluor 4.5e-06M, 4-MU autofl 3.9e-06M (no result: CRE Fsk mod, AID923, HADH2 inhib, HSD17B inh)
